# This is a sample that favours compounds with a hit; in the whole collection about 2.5% have one here.
# STAT3 binder: binds human STAT3 on microarray; P40763; Small molecule microarray, His-STAT3 binding, anti-His fluorescence; calls only; 17,000 compounds, 0.2% hits;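 active = compounds whose four printed spots each show fluorescence over background unusually high for their array block, chance value under 7%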
# c-Myc SMM: binders of human c-Myc. P01106. small molecule microarray, His-c-Myc binding, anti-His fluorescence. calls only. 17,000 compounds, 1.5% hits. AID 624141;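 active = spot fluorescence over background with P-value below 7% in all four replicate spots, showing protein binding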;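 also: score is binary with 100 for all four spots passing and 0 otherwise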
# Target sequence (P01106 whole entry, looked up): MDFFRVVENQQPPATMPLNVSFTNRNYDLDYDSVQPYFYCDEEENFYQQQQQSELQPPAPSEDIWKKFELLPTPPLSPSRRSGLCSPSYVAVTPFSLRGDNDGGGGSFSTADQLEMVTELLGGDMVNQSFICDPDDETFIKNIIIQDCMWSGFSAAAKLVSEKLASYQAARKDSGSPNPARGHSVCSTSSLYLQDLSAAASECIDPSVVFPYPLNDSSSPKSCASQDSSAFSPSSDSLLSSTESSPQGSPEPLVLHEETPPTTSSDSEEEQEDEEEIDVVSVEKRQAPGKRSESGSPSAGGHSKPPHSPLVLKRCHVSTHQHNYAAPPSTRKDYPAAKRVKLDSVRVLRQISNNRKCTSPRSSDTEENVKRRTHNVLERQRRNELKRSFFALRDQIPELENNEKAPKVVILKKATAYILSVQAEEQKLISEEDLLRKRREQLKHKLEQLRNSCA
# NFkB SMM: NF-kappa-B p105 (human) binding; 17,000 compounds, 1.3% hits; calls only; P19838; Small molecule microarray, anti-His fluorescence binding;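 active = spot fluorescence over background significantly raised, with a chance value under 7% in all four replicate spots of the compound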;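 also: probe protein is his-tagged human p50 processed subunit at 1 µg/ml; raw spot fluorescence signals with no normalization applied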
# mut p53 SMM: binds human mutant p53 on microarray; small molecule microarray binding, anti-GST fluorescence; calls only; 17,000 compounds, 0.4% hits; AID 624136;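 active = compounds whose four printed spots each glow above background more than chance allows, each with a p-value under 7%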
# Numbers without * were called inactive; i = inactive; + = active, no number.
SMILES,STAT3 binder,c-Myc SMM,NFkB SMM,mut p53 SMM
COc1cccc(Nc2nc(C3(C)CC4(CC(C)OC4=O)C(=O)O3)cs2)c1 (configuration not stated),i,i,i,i
Cc1noc(C)c1S(=O)(=O)Nc1ccc2c(c1)C(=O)N([C@H](C)CO)C[C@H](C)[C@@H](CN(C)C(=O)Nc1cccc3ccccc13)OCCCC[C@H](C)O2,i,+,+,i
COc1ccc(OC)c(NC(=O)CSc2nnnn2C)c1,i,i,i,i
CC#CCOC(=O)C1=CCCN(C)C1,+,+,+,i
C[C@H](CO)N1C[C@H](C)[C@H](CN(C)C(=O)C2CCCCC2)OCCCC[C@H](C)Oc2ccc(NC(=O)Nc3ccccc3)cc2C1=O,i,+,i,i
C=C1CC[C@@]2(OC1)O[C@H]1CC3[C@@H]4CC=C5C[C@H](O[C@@H]6OC[C@H](O)[C@H](O)[C@H]6O[C@@H]6O[C@@H](C)[C@H](O)[C@@H](O)[C@H]6O)C[C@@H](O)[C@]5(C)C4CC[C@]3(C)[C@H]1[C@@H]2C (some centres not stated),i,+,+,i
O=C(Nc1ccccc1)N[C@@H](Cc1ccccc1)Cn1cc(CN2C(=O)COC[C@H]2c2ccccc2)nn1,i,i,i,i
CO[C@@H]1CC(OC2CCC3(C)C(CCC45CCC(C6=CC(=O)OC6)C(C)(CCC43)C5=O)C2)O[C@H](C)[C@@H]1O[C@@H]1O[C@H](CO[C@@H]2O[C@H](CO)[C@@H](O)[C@H](O)[C@H]2O)[C@@H](O)[C@H](O)[C@H]1O (some centres not stated),i,i,i,i
Cc1noc(C)c1S(=O)(=O)Nc1ccc2c(c1)CC(=O)N([C@@H](C)CO)C[C@H](C)[C@H](CN(C)Cc1ccc(-c3ccccc3)cc1)O2,i,i,i,i
C[C@@H]1CCCCO[C@H](CN(C)C(=O)Nc2ccc(C(F)(F)F)cc2)[C@@H](C)CN([C@H](C)CO)C(=O)c2cc(NS(C)(=O)=O)ccc2O1,i,i,i,i
NC(=O)c1ccc(NC(=O)C2CCCN(S(=O)(=O)c3ccc(Br)cc3)C2)cc1 (configuration not stated),i,i,i,i
COc1ccc(S(=O)(=O)N(C)CC(=O)Nc2ccc(C(N)=O)cc2)cc1C,i,i,i,i
C[C@@H]1CN([C@@H](C)CO)C(=O)c2cc(NS(C)(=O)=O)ccc2O[C@@H](C)CCCCO[C@@H]1CN(C)C(=O)CCC(F)(F)F,i,+,i,i
CCOc1ccc(NC(=O)C(C)Sc2ncnc3sc(-c4ccccc4)cc23)cc1 (configuration not stated),i,+,i,i
C=CCOC(=O)[C@@H]1[C@H]2C(=O)O[C@H](c3ccccc3)[C@H](c3ccccc3)N2[C@H](c2ccc(OCCOC(=O)[C@@H]3C[C@@H]4C(=O)N[C@@H](CC(C)C)C(=O)N4[C@@H]3c3ccc(O)cc3)cc2)[C@@]12C(=O)Nc1ccc(I)cc12,i,i,i,i
Cc1sc2ncnc(SCC(=O)Nc3ccc4c(c3)OCCO4)c2c1C,i,i,i,i
CSc1cccc(NC(=O)CNS(=O)(=O)c2c(C)cc(C)cc2C)c1,i,i,i,i
CC1(C)CC[C@@]2(C(=O)O[C@@H]3O[C@H](CO)[C@@H](O)[C@H](O)[C@H]3O)C(C1)C1=CCC3[C@@]4(C)CC[C@@H](O[C@@H]5O[C@H](C(=O)O)[C@@H](O[C@@H]6OC[C@@H](O)[C@H](O)[C@H]6O)[C@H](O)[C@H]5O)C(C)(C)C4CC[C@@]3(C)[C@]1(C)C[C@H]2O (some centres not stated),i,i,i,i
C[C@@H]1CN([C@H](C)CO)C(=O)Cc2cc(N(C)C)ccc2O[C@H]1CN(C)S(=O)(=O)c1cccs1,i,i,i,i
COc1ccc(NC(=S)NCCn2cc(Br)cn2)cc1OC,i,i,i,i
COc1cc2c(cc1OC)CN(C(=O)[C@H]1[C@@H]3C(=O)O[C@@H](c4ccccc4)[C@@H](c4ccccc4)N3[C@@H](c3ccccc3OCCO)[C@]13C(=O)Nc1ccc(C#CC4=CCCCC4)cc13)CC2,i,i,+,i
CC1(C)CC[C@]2(C(=O)O[C@@H]3O[C@H](CO)[C@@H](O)[C@H](O)[C@H]3O)CC[C@]3(C)C(=CCC4[C@@]5(C)CC[C@H](O[C@@H]6OC[C@H](O)[C@H](O)[C@H]6O[C@@H]6O[C@H](CO)[C@@H](O)[C@H](O)[C@H]6O[C@@H]6OC[C@H](O)[C@H](O)[C@H]6O)[C@@](C)(CO)C5CC[C@]43C)C2C1 (some centres not stated),i,i,+,i
O=C1NC(=O)c2cc(Nc3ccc(F)cc3)c(Nc3ccc(F)cc3)cc21,i,i,i,+
C[C@H]1CCCCO[C@@H](CN(C)C(=O)Nc2ccccc2)[C@@H](C)CN([C@@H](C)CO)C(=O)c2cc(NC(=O)c3ccncc3)ccc2O1,i,i,i,i
C[C@@H]1CCCCO[C@H](CN(C)C(=O)Nc2cccc3ccccc23)[C@@H](C)CN([C@@H](C)CO)C(=O)c2cc(NC(=O)c3ccncc3)ccc2O1,i,+,+,i
SMILES,STAT3 binder,c-Myc SMM,NFkB SMM,mut p53 SMM
C[C@@H]1CN([C@H](C)CO)C(=O)c2cccc(NC(=O)NC3CCCCC3)c2O[C@@H]1CN(C)C(=O)Nc1ccc(C(F)(F)F)cc1,i,i,i,i
O=C1C(=O)N(Cc2ccco2)C(c2cccnc2)C1C(=O)c1cc2ccccc2o1 (configuration not stated),i,i,i,i
O=C(O)CCc1ccc(-c2cccs2)n1-c1cc(Cl)ccc1O,i,i,i,i
O=C(Cn1cc(CN2C(=O)COC[C@H]2c2ccccc2)nn1)Nc1nccs1,i,i,i,+
COc1ccc(Cn2c3ccc(Br)cc3c3nc4ccccc4nc32)cc1OC,i,+,i,i
Cc1cc(C)c(S(=O)(=O)NCC(=O)O)c(C)c1,i,+,i,i
C[C@@H]1CCCCO[C@H](CN(C)C(=O)CCC(F)(F)F)[C@@H](C)CN([C@H](C)CO)C(=O)c2cc(NC(=O)CCC(F)(F)F)ccc2O1,i,+,+,+
O=C(O)CNS(=O)(=O)c1cc(Cl)c(Cl)cc1Cl,i,+,+,+
C[C@H](CO)N1C[C@H](C)[C@H](CN(C)C(=O)C2CCCCC2)OCCCC[C@H](C)Oc2ccc(NS(=O)(=O)c3cccs3)cc2C1=O,+,i,i,i
COC(=O)c1ccccc1NC(=O)C(C)Oc1ccccc1 (configuration not stated),i,i,i,i
CC12CCC3c4ccc(O)cc4CC(CCCCCCCCCS(=O)CCCC(F)(F)C(F)(F)F)C3C1CCC2O (configuration not stated),i,i,i,i
C[C@H]1CCCCO[C@@H](CN(C)CC2CCCCC2)[C@@H](C)CN([C@@H](C)CO)C(=O)c2cc(NC(=O)C3CCCCC3)ccc2O1,i,i,+,i
C[C@@H]1CCCCO[C@@H](CN(C)Cc2ccc(C(=O)O)cc2)[C@@H](C)CN([C@H](C)CO)C(=O)c2cc(NC(=O)Nc3ccc(F)cc3)ccc2O1,i,i,i,i
COc1cc(Br)cc2cc(C(=O)NCCCN3CCOCC3)c(=O)oc12,i,i,i,i
CC(C)=CCN(C(=O)C#Cc1ccccc1)[C@H](CO)c1ccccc1,i,i,+,i
